HCMV inh = blocks human cytomegalovirus replication; 4.5% of 410,000 active; HFF cells, HCMV-luciferase reporter, 72 h; hits give low values; activity change, negative = inhibition, % at 57.5 µM; in the data active = activity change below about -60%; inconclusive = no clear call, values can overlap the other calls; inactive = above about -39%
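Human foreskin fibroblasts infected with luciferase-reporter HCMV at MOI 1 PFU/cell, compounds at two doses. Luciferase measured 72 h post infection; normalized to buffer-only basal and Salinomycin (10uM) controls.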
MARV entry inh = blocks Marburg virus binding to or entry into cells. Marburg virus pseudotyped entry inhibition, cell reporter. Potency, µM (doses to about 37.8 µM), without a hit: at the top dose activity change, negative = inhibition, most hits filed as inhibitors. 1.8% of 300,000 active; calls by dose curve; tested in HEK293 cells; also: potency is read from the fitted curve at half-maximal effect
HCV inh = blocks hepatitis C virus. Huh7.5.1 HCVcc-Cre infection, luciferase reporter, 44 h. 3.4% of 340,000 active. Potency, µM (titrated, usually from 41.8 µM), inactives show at the highest dose activity change, negative = inhibition, most hits filed as inhibitors; active = well fitted inhibition curve with a large enough effect; inconclusive = small, poorly fitted or top-dose-only effect, or another doubt; inactive = no such curve, though single readings can be large or run the other way; also: potency is read from the fitted curve at half-maximal effect
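Compounds are dispensed onto cells plated 4 h earlier at 1,000 per well, with HCVcc-Cre virus (about 0.5 moi) added next. Following 44 h of culture, luminescent signal is measured for 15 sec after 15 min with substrate at room temperature.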
Vaccinia mCherry = vaccinia inhibition (mCherry reporter); AID 720579; Vaccinia virus mCherry reporter infection, fluorescence; Potency, µM (series often up to 36.5 µM), for the others: top-dose activity change, negative = inhibition, actives largely listed as inhibitors; 0.63% of 310,000 active; calls by dose curve; tested in A549 cells; also: potency is read from the fitted curve at half-maximal effect; nearly all actives have a fitted effect of over 35% in size
LASV entry inh = inhibitors of Lassa virus binding or cell entry | Lassa virus pseudotype entry inhibition, cell reporter | 1.2% of 300,000 active | Potency, µM (highest dose often 37.9 µM), for inactives: at the highest dose activity change, negative = inhibition, usual class: inhibitors; calls by dose curve; tested in HEK293 cells; also: potency is read from the fitted curve at half-maximal effect; nearly all actives have a fitted effect of over 50% in size
Vaccinia Venus = vaccinia inhibition (Venus reporter). Vaccinia virus Venus reporter expression, fluorescence. 0.46% of 330,000 active. Potency, µM (highest dose often 36.5 µM), inactives show top-dose activity change, negative = inhibition, usual class: inhibitors; calls by dose curve; tested in A549 cells; also: potency is read from the fitted curve at half-maximal effect; nearly all actives have a fitted effect of over 30% in size
An asterisk follows results filed as active; i = inactive; ? = inconclusive; . = no result given; [ ] = another dose, or the depositor's remark. Shown are actives, neighbours in structure and some others; about 7.8% of the full set was active somewhere. % is scaled to controls: 0 for no effect and ±100 for the full control effect.

SMILES	HCMV inh	MARV entry inh	HCV inh	Vaccinia mCherry	LASV entry inh	Vaccinia Venus
C=CCN=C1NN=C(c2cc(C)n(CC=C)c2C)CS1	-88*	?	?	-1%	?	-1%
COc1cccc(NC(=O)Cn2c(=O)n(CCCCC(=O)NCc3ccccc3Cl)c(=O)c3ccccc32)c1	-13	?	.	?	-25%[46.1 µM]	-20%
O=C(Nc1nc2ccccc2[nH]1)c1ccc(F)cc1	74	?	10%	.	6.5µM*	.
COc1ccc(OC)c(CN2CCN(CCCc3ccccc3)C(CCO)C2)c1 (stereo not drawn)	-102*	.	-3%	.	.	.
Cc1ccc(NC(=O)CCCc2nnc3n(C)c(=O)c4sccc4n23)cc1C	-31	.	.	-13%	1%[46.1 µM]	0%
CCOC(=O)c1ccc(NC(=O)COc2ccccc2CNCCc2ccccc2)cc1	-65*	.	?	.	.	.
Cc1ccc(NC(=O)c2cc3ccccc3o2)nc1	53	?	1%[8.37 µM]	-3%	5µM*	-14%
O=C(NNc1ccc([N+](=O)[O-])cc1)c1ccccc1Cl	-86*	.	7%	-13%	.	-9%
CCC(=O)NC(c1ccccc1Cl)c1c(O)ccc2ccccc12 (stereo not drawn)	?	?	-1%	-2%	-14%	-16%
CN(C)NC1=CC(=[N+]2CCCC2)CC(C)(C)C1	35	2%[46.1 µM]	-8%	-8%	0%	-5%
Cc1ccc2occ(CC(=O)N3CCN(c4cccc(Cl)c4)CC3)c2c1	-71*	28%[46.1 µM]	.	i	-15%[46.1 µM]	-10%
CC(C)CC(=O)NC(c1ccccc1)c1c(O)ccc2ccccc12 (stereo not drawn)	-2	?	9%	i	4%	-10%
C=CCC[C@@H](Cc1ccc(F)cc1)C(=O)OC[C@@H](NC(=O)[C@@H](CC=C)CC(=O)N(CCO)Cc1ccccc1)c1ccccc1	-101*	.	?	?	.	?
CC1=C(C(N)=O)C(c2cccc(C)c2)n2nc(-c3cccc(C)c3)nc2N1 (stereo not drawn)	62	11%[46.1 µM]	.	2%	-4%[46.1 µM]	-9%
COc1ccc(NC(=O)c2oc3ccccc3c2NC(=O)C2CCCO2)cc1OC (stereo not drawn)	?	?	?	-29%	?	-18%
CCc1ccccc1NC(=O)Cn1nnc(C(=O)NCc2ccco2)c1N	31	?	.	-17%	?	-15%
Cc1nn2cc(-c3cccc(Cl)c3)cnc2c1Cl	62	4.5µM*	0%	-13%	?	-23%
CC(=O)c1cccc(N/C=C\C(=O)c2ccc(C)cc2)c1	103	?	-19%	-12%	7.9µM*	-17%
COc1cc(OC)cc(-c2sc3ccc(OC)cc3c2-c2ccc(O)cc2)c1	-34	.	?	?	.	?
Cc1nc(/C(N)=N/OC(=O)c2c(-c3ccccc3Cl)noc2C)cs1	-39	7.9µM*	-13%	i	-25%	-19%
COCCn1c(C)cc(C(=O)COc2nc3ccccc3nc2C)c1C	-86*	?	?	-9%	-28%	?
CCN(C(=O)C1CCCN(c2nc(-c3ccc(OC)cc3)no2)C1)c1ccccc1F (stereo not drawn)	-36	.	?	?	.	?
CC(=O)c1ccccc1NC(=O)c1ccc2c(c1)NC(=O)C(C)S2 (stereo not drawn)	-16	?	11µM*	2%	-33%	0%
COc1cc2nc(NC3CCN(C)CC3)nc(NC3CCN(C)CC3)c2cc1OC	.	.	.	-7%	.	-20%
COc1ccc(NC(=O)Cn2cc(S(=O)(=O)c3ccccc3)c(=O)c3cc(C)ccc32)cc1Cl	32	-9%[46.1 µM]	.	3%	-17%[46.1 µM]	-1%
SMILES	HCMV inh	MARV entry inh	HCV inh	Vaccinia mCherry	LASV entry inh	Vaccinia Venus
CCC(C)c1ccc(S(=O)(=O)N2CCN(C(C)C(=O)NC3CCCC3)CC2)cc1 (stereo not drawn)	?	-21%	?	-12%	2.8µM*	-21%
CCOc1ccc(C(C)(C)COCc2cccc(Oc3ccccc3)c2)cc1	-8	.	.	.	.	.
O=C1NC(c2ccccn2)Nc2sc3c(c21)CCC3 (stereo not drawn)	-103*	11%	3%	-4%	2%	-19%
CCCCNC(=O)C(C)N(CCN(C)C)C(=O)CCCN1C(=O)NC(c2ccc([N+](=O)[O-])cc2)C(C(=O)OCc2ccccc2)=C1C (stereo not drawn)	.	.	22µM*	?	.	?
O=S(=O)(c1ccc(Oc2ccc(Br)cc2)cc1)N1CCOCC1	-73*	?	?	.	?	?
COC(=O)c1c(OCc2ccccn2)cc(=O)n2c1CCN(C(=O)c1cc(C(C)C)nn1C)CC2	.	.	.	i	.	0%
CCc1ccc(/C=C2/SC(=S)N(CCCC(=O)Nc3ccccc3C(=O)O)C2=O)cc1	-35	-27%[46.1 µM]	-5%	-25%	-28%[46.1 µM]	-3%
COc1ccccc1[C@@]1(C)ON(c2ccccc2C(F)(F)F)C1=O	-4	.	3.2µM*	?	.	?
Cc1c(Cl)cccc1NC(=O)Cn1c(=O)nc(-c2ccccc2)c2ccccc21	-87*	.	.	i	-5%[46.1 µM]	-22%
Cc1cc(C)cc(NC(=O)c2cc(S(=O)(=O)N3CCC(C)CC3)cn2C)c1	-1	.	.	-2%	7%[46.1 µM]	-12%
CCc1ccc2[nH]c3nc(SCC(=O)NCC4CCCO4)nnc3c2c1 (stereo not drawn)	?	?	?	-1%	.	-16%
CCOc1ccc(S(=O)(=O)N2CCN(C(=O)c3cc(S(=O)(=O)N4CCOCC4)ccc3C)CC2)cc1	-2	-6%	6%	-6%	-4%	-28%
CC=C(C)[C@H](O)C[Si](C)(C)c1ccccc1	.	-3%[14.2 µM]	.	.	.	.
COc1cccc(/C=N/NC(=O)N/N=C/c2cccc(OC)c2O)c1O	-13	4.5µM*	10%	-13%	?	-19%
COC(=O)[C@@H]1[C@@H](CO)[C@@H]2Cn3c(cccc3=O)[C@H]1N2S(=O)(=O)c1cccc(C)c1	21	.	.	.	.	.
COc1cc(C2OCC3C(c4ccc(OC5OC(CO)C(O)C(O)C5O)c(OC)c4)OCC23)ccc1O (stereo not drawn)	37	.	-8%	-5%	.	-5%
CCOC(=O)C1=CN(CCC=C(C)C)C(=O)NC1c1ccccc1 (stereo not drawn)	.	7%[14.2 µM]	.	.	?	.
CCN(C[C@H]1N[C@@](C)(C(=O)OC)[C@H]2C(=O)N(C)C(=O)[C@@H]12)C(=O)Nc1ccc(OC)cc1	46	.	2.5µM*	-17%	.	-8%
CCOc1ccc(OCCCC(=O)Nc2cc(S(=O)(=O)N3CCOCC3)ccc2N2CCOCC2)cc1	-90*	.	?	.	.	.
CCCCCCOc1ccc(/C(C)=N/NC2=NCCN2)cc1[N+](=O)[O-]	?	.	32µM*	.	.	.
Cc1ccc(C)c(N2CCN(S(=O)(=O)c3cnc(N)nc3)CC2)c1	12	.	.	-13%	20%[46.1 µM]	-5%
CCOc1ccc(/C=C/c2nc(C#N)c(NC(C)CC)o2)cc1 (stereo not drawn)	-36	1%[46.1 µM]	.	-21%	1%[46.1 µM]	-17%
Cc1c(C#N)c(N)nc2c3c(sc12)NC(=O)CC3c1ccc(Cl)cc1 (stereo not drawn)	-81*	?	22µM*	?	?	?
CCc1ccccc1NC(=S)N(CCCN(C)C)Cc1cc2cc3c(cc2[nH]c1=O)OCO3	-75*	?	0%	-6%	12%	6%
O=C(C[n+]1ccc(C(=O)NCc2ccccc2)cc1)c1ccc2c(c1)OCCO2	-10	10%	8%	-13%	8%	-1%
